The values that follow come from PubChem BioAssay (NCI).

Structures are written as SMILES. The panel holds about 83,000 compounds, 20% with a hit somewhere; the sample as a whole holds those more often.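 Negative percent growth values reflect cell death: -40 means 40% of the cells present at the start died, and -100 means all died.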 Unmarked numbers belong to inactive results. Activity calls are given as the source filed them. The calls were made as follows: active = growth percent below 10; inactive = the rest.

Among the test systems are DU-145 prostate; K-562 leukemia; MALME-3M melanoma; MDA-MB-231 breast; RXF 393 renal; SF-268 CNS; SF-295 CNS; M14 melanoma; HCT-15 colon; HT29 colon; SNB-75 CNS; SNB-19 CNS; PC-3 prostate; SK-MEL-5 melanoma; UACC-62 melanoma; LOX IMVI melanoma; SK-MEL-28 melanoma; SF-539 CNS; UACC-257 melanoma; U251 CNS.
Assay in all cases: NCI-60 one-dose screen, 48 h (100 = growth as untreated, 0 = no growth, -100 = all killed)
Holding throughout (conditions): 10 µM unless noted

As for `N/C(=N\O)c1ncc(-c2ccc(C(F)(F)F)cc2)c(NC2CCCCCC2)n1`, the growth in the assay with DU-145 prostate was -96.1% [100 µM] (active); in the assay on K-562 leukemia, -60.4% [100 µM] (active); with MALME-3M melanoma, -92.6% [100 µM] (active); in the assay with MDA-MB-231 breast, -66.3% [100 µM] (active); in the assay on RXF 393 renal, -67% [100 µM] (active); in the assay on SF-268 CNS, -89.4% [100 µM] (active). In addition, the growth in the assay with SF-295 CNS was -94.7% [100 µM] (active); in the assay with M14 melanoma, -91.9% [100 µM] (active); in the assay with HCT-15 colon, -62.4% [100 µM] (active); with HT29 colon, -91.6% [100 µM] (active); in the assay with SNB-75 CNS it was -41.4% [100 µM] (active); in the assay on SNB-19 CNS, -12.7% [100 µM] (active). In addition, the growth in the assay on PC-3 prostate was -88.9% [100 µM] (active); with SK-MEL-5 melanoma it was -85.8% [100 µM] (active); with UACC-62 melanoma it was -88.2% [100 µM] (active); in the assay on LOX IMVI melanoma it was -73.5% [100 µM] (active); in the assay with SK-MEL-28 melanoma, 10.3% [100 µM].

For the compound `O=C(/C=C/c1cn(-c2ccccc2)nc1-c1ccccc1)OCc1cn(-c2cccc([N+](=O)[O-])c2)nn1`, the growth was 103% with DU-145 prostate; 76.2% in the assay on K-562 leukemia; 97.9% in the assay on MALME-3M melanoma; 72.8% with MDA-MB-231 breast; 105% with RXF 393 renal; 93.3% in the assay with SF-268 CNS. Moreover, the growth in the assay with SF-295 CNS was 97.8%; in the assay with SF-539 CNS it was 89.2%; in the assay on UACC-257 melanoma, 44.9%; in the assay with M14 melanoma, 91.3%; with HCT-15 colon, 95.2%; with HT29 colon, 86.3%. The growth was 74.3% in the assay with SNB-75 CNS; 87.8% with SNB-19 CNS; 67.4% with PC-3 prostate; 100% in the assay on SK-MEL-5 melanoma; 73.5% in the assay with UACC-62 melanoma; 90.1% in the assay with LOX IMVI melanoma. For the same compound, in the assay on SK-MEL-28 melanoma, the growth was 92.1%.

`N=C(N)c1ccc(-c2ccc(-c3ccco3)o2)cc1F`: the growth is 31.3% in the assay with DU-145 prostate; 1.49% (active) in the assay with K-562 leukemia; -68.2% (active) in the assay with MALME-3M melanoma; 9.14% (active) in the assay on MDA-MB-231 breast; 34.1% in the assay with RXF 393 renal; 19.8% in the assay with SF-268 CNS. The growth with SF-295 CNS was -27% (active); in the assay on SF-539 CNS it was 8.28% (active); in the assay with M14 melanoma, -65.9% (active); with HCT-15 colon, -40.6% (active); in the assay on HT29 colon, -2.59% (active); in the assay on SNB-75 CNS, 41.4%. For the same compound, the growth in the assay with SNB-19 CNS was 67.2%; with U251 CNS, -16.8% (active); with PC-3 prostate, 24.5%; in the assay on SK-MEL-5 melanoma, -93.6% (active); with UACC-62 melanoma it was -68.6% (active); in the assay with LOX IMVI melanoma, -9.26% (active). Also, the growth in the assay with SK-MEL-28 melanoma was -46.8% (active).

Regarding `CCN(C(=O)CCl)C(C)(C)C(SSSC(c1ccc(Cl)cc1)C(C)(C)N(CC)C(=O)CCl)c1ccc(Cl)cc1` (stereo unspecified), the growth in the assay with DU-145 prostate was 85.5%; in the assay with K-562 leukemia, 0.579% (active); in the assay on MALME-3M melanoma, 28.9%; with MDA-MB-231 breast, 73.7%; in the assay on RXF 393 renal, 48.6%; in the assay on SF-268 CNS, 91.1%. The growth in the assay on SF-295 CNS is 89.5%; in the assay on SF-539 CNS, 87.7%; in the assay with M14 melanoma it was -15.9% (active); with HCT-15 colon, 56.3%; in the assay with HT29 colon, 18%; with SNB-75 CNS, 84.3%. Moreover, the growth in the assay with SNB-19 CNS is 117%; in the assay with U251 CNS, 63.5%; in the assay on PC-3 prostate it was 63.3%; in the assay on SK-MEL-5 melanoma it was 73.5%; in the assay on UACC-62 melanoma it was -2.54% (active); in the assay on LOX IMVI melanoma, 66.6%. Further, the growth in the assay with SK-MEL-28 melanoma is -24.6% (active).

As for `O=C(CC(=O)c1ccccc1F)Nc1ccc([N+](=O)[O-])cc1`, the growth in the assay with DU-145 prostate is 119%; in the assay on K-562 leukemia, 91.9%; in the assay with MALME-3M melanoma, 93.6%; with MDA-MB-231 breast, 103%; with RXF 393 renal, 103%; with SF-268 CNS it was 105%. Further, the growth in the assay on SF-295 CNS was 98%; in the assay on SF-539 CNS, 93.2%; in the assay with M14 melanoma it was 100%; in the assay on HCT-15 colon, 87.8%; in the assay with HT29 colon, 91.8%; with SNB-75 CNS it was 79.1%. In addition, the growth is 96.9% in the assay with SNB-19 CNS; 94.7% with U251 CNS; 98.3% with PC-3 prostate; 86.4% with SK-MEL-5 melanoma; 80.1% in the assay on UACC-62 melanoma; 99.7% in the assay on LOX IMVI melanoma. In addition, in the assay on SK-MEL-28 melanoma, the growth is 100%.

Turning to `COc1cc2c(cc1OC)-c1cc(OC)c(OC)cc1C(CN(C)C)C2` (stereo unspecified), the growth was 45.3% [100 µM] in the assay on DU-145 prostate; 77.6% [100 µM] with K-562 leukemia; 44.1% [100 µM] with MALME-3M melanoma; 39.7% [100 µM] in the assay on MDA-MB-231 breast; 41.6% [100 µM] in the assay on RXF 393 renal; 39% [100 µM] in the assay with SF-268 CNS. The growth with SF-295 CNS was 4.33% [100 µM] (active); with M14 melanoma, 69.5% [100 µM]; in the assay with HCT-15 colon, 78.2% [100 µM]; with HT29 colon it was 78.4% [100 µM]; in the assay with SNB-75 CNS, -56.2% [100 µM] (active); in the assay on SNB-19 CNS, 7.08% [100 µM] (active). Further, the growth in the assay on PC-3 prostate is 56.3% [100 µM]; with UACC-62 melanoma it was 20.4% [100 µM]; in the assay with LOX IMVI melanoma it was 71.1% [100 µM]; in the assay on SK-MEL-28 melanoma, 41.4% [100 µM].

For the compound `COc1ccc(/C=N/NC(N)=S)c(OC)n1`, the growth is 113% in the assay on DU-145 prostate; 89.5% in the assay on K-562 leukemia; 103% with MALME-3M melanoma; 110% in the assay with MDA-MB-231 breast; 94.4% in the assay on RXF 393 renal; 109% in the assay with SF-268 CNS. Moreover, the growth in the assay on SF-295 CNS was 106%; with SF-539 CNS it was 100%; with M14 melanoma, 104%; in the assay with HCT-15 colon, 86.9%; in the assay on HT29 colon, 93.4%; in the assay with SNB-75 CNS, 79.5%. For the same compound, the growth in the assay with SNB-19 CNS was 102%; in the assay with U251 CNS, 95.8%; in the assay with PC-3 prostate, 105%; in the assay on UACC-62 melanoma it was 96.8%; with LOX IMVI melanoma it was 102%; in the assay on SK-MEL-28 melanoma, 98.5%.

For `CCOC(=O)CCN(CCC(=O)OCC)c1ccccc1`, the growth with DU-145 prostate was 111%; in the assay with K-562 leukemia it was 121%; in the assay with MALME-3M melanoma, 120%; in the assay with MDA-MB-231 breast, 111%; in the assay on RXF 393 renal, 81.3%; in the assay on SF-268 CNS, 93.6%. Moreover, the growth was 107% in the assay on SF-295 CNS; 92.4% in the assay on SF-539 CNS; 96.4% with UACC-257 melanoma; 86.6% with M14 melanoma; 101% in the assay with HCT-15 colon; 99.7% in the assay with HT29 colon. Besides, the growth with SNB-75 CNS was 93.9%; in the assay on SNB-19 CNS, 104%; with SK-MEL-5 melanoma, 96.4%; in the assay on UACC-62 melanoma it was 99.4%; in the assay on LOX IMVI melanoma, 95.8%; in the assay on SK-MEL-28 melanoma, 117%.

On to `Cc1nn(-c2ccccc2)c2nc3c(nc12)C1=NCCN1C(c1ccc(Cl)cc1)N3` (stereo unspecified), for which the growth in the assay with DU-145 prostate was 89.9%; in the assay with K-562 leukemia, 5.26% (active); with MALME-3M melanoma, 7.76% (active); in the assay on MDA-MB-231 breast, 66.8%; in the assay on RXF 393 renal, 70%; in the assay on SF-268 CNS, 84.9%. In addition, the growth in the assay with SF-295 CNS was 94.6%; with SF-539 CNS, 95.1%; with HCT-15 colon, 66.4%; in the assay with HT29 colon, 19%; with SNB-75 CNS, 62.1%; in the assay with SNB-19 CNS, 109%. In addition, the growth in the assay with PC-3 prostate was 55.1%; in the assay on UACC-62 melanoma it was 84.8%; in the assay with LOX IMVI melanoma it was 79.1%; in the assay with SK-MEL-28 melanoma, 73.3%.
